Experimental data published in the supplement of paper PMC7695840.

How the values were obtained:
[1] = system: Staphylococcus aureus MW2 delta-mecA (mecA-); assay: normalized GFP fluorescence (growth of mecA- strain) (fraction of control range); higher = more growth of mecA- strain; settings: compound concentration: 150 uM; cefoxitin: subinhibitory; fluorescent label: GFP
How it was run: (§1)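 Compound at 150 μM (1.5% DMSO) in 1536-well plates received 5 µL/well of pre-induced S. aureus MW2 cells mixed 1:1, gene-carrying with DsRed and gene-deleted with GFP, in LB with a daily-set subinhibitory antibiotic dose, single replicate. After 20 h unshaken at 37 °C, 90% humidity, DsRed (540/590) and GFP (485/520) were measured and scaled per plate between single-strain control medians. Plates with high untreated ratios and rows with DsRed/GFP >10 were excluded.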

[2] = system: Staphylococcus aureus MW2 (mecA+); assay: normalized DsRed fluorescence (growth of mecA+ strain) (fraction of control range); higher = more growth of mecA+ strain; settings: compound concentration: 150 uM; cefoxitin: subinhibitory; fluorescent label: DsRed
How it was run: as §1

SMILES	normalized GFP fluorescence [1]	normalized DsRed fluorescence [2]
CCCN(CCC)S(=O)(=O)c1ccc(C(=O)O)cc1	0.462	0.343
COc1cc(C(=O)NCc2ccc(OCCN(C)C)cc2)cc(OC)c1OC	0.326	0.862
CC(C)/N=c1\cc2n(-c3ccc(Cl)cc3)c3ccccc3nc-2cc1Nc1ccc(Cl)cc1	0.344	1.15
NS(=O)(=O)c1cc2c(cc1Cl)NCNS2(=O)=O	0.562	0.865
NCCc1ccc(O)c(O)c1	0.483	0.728
O=C1CCc2cc(OCCCCc3nnnn3C3CCCCC3)ccc2N1	0.533	0.561
CC(C)(C)C(=O)OCOP(=O)(COCCn1cnc2c(N)ncnc21)OCOC(=O)C(C)(C)C [Adefovir Dipivoxil (Preveon, Hepsera)]	0.38	0.712
NC(=O)c1cccnc1 [Nicotinamide (Niacinamide)]	0.478	0.458
Nc1nc2[nH]cc(CCc3ccc(C(=O)N[C@@H](CCC(=O)O)C(=O)O)cc3)c2c(=O)[nH]1	0.937	0.63
O=C(NCC1CCCCN1)c1cc(OCC(F)(F)F)ccc1OCC(F)(F)F (configuration not stated)	0.508	0.624
CS(=O)(=O)c1ccc(C2=C(c3ccccc3)C(=O)OC2)cc1	0.195	0.89
Cn1cnc2c1c(=O)[nH]c(=O)n2C	0.351	0.469
CC(C)(CO)[C@@H](O)C(=O)NCCCO	0.406	0.653
CCCSc1nc(N[C@@H]2C[C@H]2c2ccc(F)c(F)c2)c2nnn([C@@H]3C[C@H](OCCO)[C@@H](O)[C@H]3O)c2n1 [Ticagrelor]	-0.0296	-0.0335
O=C(OOC(=O)c1ccccc1)c1ccccc1	0.437	0.519
CC(=O)OCC(=O)[C@@]12OC(C)(C)O[C@@H]1C[C@H]1[C@@H]3C[C@H](F)C4=CC(=O)C=C[C@]4(C)[C@@]3(F)[C@@H](O)C[C@@]12C	0.439	0.736
c1ccc2c(CC3=NCCN3)cccc2c1	0.526	0.668
C=C[C@H]1CN2CC[C@H]1C[C@H]2[C@H](O)c1ccnc2ccc(OC)cc12	0.628	0.748
O=C(OCc1ccccc1)c1ccccc1	0.269	0.596
COC(=O)[C@@H]1[C@H]2C[C@H]3c4[nH]c5ccccc5c4CCN3C[C@@H]2CC[C@@H]1O	0.259	0.809
CCOC(=O)C1=C[C@@H](OC(CC)CC)[C@H](NC(C)=O)[C@@H](N)C1	0.257	0.588

SMILES	normalized GFP fluorescence [1]	normalized DsRed fluorescence [2]
COc1cc2nccc(Oc3ccc(NC(=O)NC4CC4)c(Cl)c3)c2cc1C(N)=O [E7080 (Lenvatinib)]	0.528	0.638
COC(=O)Nc1nc2cc(C(=O)c3ccc(F)cc3)ccc2[nH]1	0.715	0.661
O=C(/C=C/c1cccc(S(=O)(=O)Nc2ccccc2)c1)NO [Belinostat (PXD101)]	0.364	1.16
N[C@H](C(=O)O)[C@H](O)c1ccc(O)c(O)c1 [Droxidopa (L-DOPS)]	-0.00088	1.79
CCN(CC)C(=O)N1CCN(C)CC1	0.599	0.455
CCN(CC)C(=O)c1cccnc1	0.263	0.829
COc1cc(CNC(=O)CCCC/C=C/C(C)C)ccc1O	0.0346	0.539
CCCCC1=NC2(CCCC2)C(=O)N1Cc1ccc(-c2ccccc2-c2nnn[nH]2)cc1	0.0654	0.337
c1ccc([C@H]2CN3CCSC3=N2)cc1	0.522	0.535
C1CCN2C[C@@H]3C[C@@H](CN4CCCC[C@@H]34)[C@H]2C1	0.334	0.556
CCCCCC(=O)O[C@]1(C(C)=O)CC[C@H]2[C@@H]3CCC4=CC(=O)CC[C@]4(C)[C@H]3CC[C@@]21C	0.34	0.39
O=C1NCC2(CCN(CCc3ccccc3)CC2)O1	0.307	0.724
CNCc1ccc(-c2[nH]c3cc(F)cc4c3c2CCNC4=O)cc1	0.424	0.641
CN(CCOc1ccc(CC2SC(=O)NC2=O)cc1)c1ccccn1 (configuration not stated)	0.341	0.876
Cc1cccc(N(C)C(=S)Oc2ccc3ccccc3c2)c1	0.561	0.911
O=C(O)COCCN1CCN([C@H](c2ccccc2)c2ccc(Cl)cc2)CC1	0.222	0.775
N[C@H]1C(O)O[C@H](CO)[C@@H](O)[C@@H]1O (some centres not stated)	0.468	0.564
Oc1ccc(O)cc1	0.379	0.882
Nc1nc(N)c2nc(-c3ccccc3)c(N)nc2n1	0.0839	1.75
NC[C@@H]1O[C@H](O[C@H]2[C@@H](O)[C@H](O[C@@H]3[C@@H](O)[C@H](N)C[C@H](N)[C@H]3O[C@H]3O[C@H](CO)[C@@H](O)[C@H](O)[C@H]3N)O[C@@H]2CO)[C@H](N)[C@@H](O)[C@@H]1O	0.422	0.794
